# In publication PMC5540273 (PLoS ONE, 2017):
# System: EIF2AK1
# Details: concentration: 1 μM, replicates: in singlicate; n = 1
# 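Note: KINOMEscan kinase panel screen.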
row,Structure (SMILES),%Inh [%]
1,CN1C(=O)C(Nc2ccccc2)=C(c2ccccc2)C1=O [SB-300079],0
2,CCC(=O)c1c(-c2ccccc2)c2cc(Cl)ccc2c(=O)n1Cc1ccc(C(=O)O)cc1,0
3,COc1cc(Nc2nccc(N3CCC(NC(=O)C(C)c4ccc(Cl)cc4)C3)n2)cc(OC)c1OC (stereo not drawn) [GSK1379757],0
4,O=C(NCc1cccs1)c1cc(C(=O)c2c(Cl)cccc2Cl)c[nH]1 [GW823670],0
5,Cl.c1ccc(Cn2cnc3cc(Nc4ncnc5ccccc45)ccc32)cc1 [GW272142],0
6,COc1cc2ncn(-c3cc(OCc4ccc(S(C)(=O)=O)cc4)c(C(N)=O)s3)c2cc1OC [GW869979],7
7,CCS(=O)c1ccc(-c2coc3ccc(-c4nnc(C)o4)cc23)cc1 (stereo not drawn),0
8,O=C(Nc1n[nH]c2nc(-c3ccccc3)c(Br)cc12)C1CC1 [SB-708998],34
9,Cl.NS(=O)(=O)c1cccc(Nc2cc(-c3ccc(F)cc3)n[nH]2)c1 [GW824645],0
10,COC(=O)c1c(-c2ccccc2)c2cc(Br)ccc2c(=O)n1Cc1ccc(NC(=O)CCC(=O)O)cc1,12
11,CCCNC(=O)Nc1ccc(Oc2ncnc3ccn(C)c23)cc1,0
12,FC(F)(F)c1ccc(-c2ncn(CCCN3CCOCC3)c2-c2ccncc2)cc1 [SB-217780],10
13,Cc1c(Cn2c(C)nn3c(=O)cc(N4CCO[C@H](C)C4)nc23)cccc1C(F)(F)F [GSK2373690],0
14,COc1cccc(-n2cnc3c(N)ncnc32)c1 [SKF-97416],35
15,Nc1nc(N)c2nc(-c3ccccc3)[nH]c2n1 [SKF-12778],21
16,COc1ccc(CNC(=O)NC2CCN(c3ccnc(Nc4ccc(F)cc4)n3)C2)cc1 (stereo not drawn) [GSK1379706],0
17,COc1cccc(C2=C(N(C)c3ccccc3)C(=O)NC2=O)c1 [SB-334865],0
18,COc1ccc(-c2cc3c(C)nc(N)nc3n([C@H]3CC[C@H](OCCO)CC3)c2=O)cn1,8

row,Structure (SMILES),%Inh [%]
1,Nc1ncnc2c1ncn2-c1cccc2ccccc12 [SKF-97184],0
2,Cc1ccc(-c2ccc3c(ccc4sc5c(c43)NC[C@@H](C)N=C5N(C)C)n2)cn1,7
3,COc1cccc(C2=C(Nc3cccc(C(=O)O)c3)C(=O)NC2=O)c1 [SB-390770],0
4,Cc1nc(N(C)[C@H]2CN(C(=O)CC#N)CC[C@H]2C)c2cc[nH]c2n1,0
5,CN(C)c1cc(-c2ccc3c(N)n[nH]c3c2)nc(N)n1 [GSK2219329],0
6,COc1ccc(-c2cc3c(C)nc(N)nc3n([C@H]3CC[C@H](O)CC3)c2=O)cn1,0
7,OCCCNc1nccc(-c2c(-c3cccc(C(F)(F)F)c3)nn3cc(C(F)(F)F)ccc23)n1 [GW630813],0
8,O=C(Nc1n[nH]c2cc(-c3ccccc3F)ccc12)C1CC1 [SB-733371],0
9,Nc1nc(-c2ccccc2F)c(-c2ccnc3ccccc23)s1 [GW560459],0
10,Cn1c(=O)c(F)c(Nc2ccc(I)cc2F)c2c(=O)n(OC[C@H](O)CO)cnc21,0
11,Cc1cc(Nc2nc(-c3cccc(C)n3)nc3ccccc23)ccn1 [GW872411],0
12,COc1cc2nccc(Nc3ccc(OCc4ccc(NC(C)=O)cc4)cc3)c2cc1OC.Cl [GW440135],17
13,Cc1nnc(-c2ccc(C)c(-c3ccc(C(=O)O)cc3)c2)o1 [GW608005],0
14,CCS(=O)(=O)c1ccc(OC)c(Nc2ncc(-c3ccc(F)cc3)o2)c1.Cl [GW591947],5
15,CCc1ccc(-c2ccc3c(c2)-c2nn(C)cc2S(=O)(=O)N3C)cc1,0
16,CCC(=O)c1c(-c2ccccc2)c2cc(Cl)ccc2c(=O)n1Cc1cc(S(C)(=O)=O)n(CCC(C)(C)O)n1,19
17,C[C@@H]1CC[C@H](C(=O)NC2CCCCC2)CN1c1cc(-c2ccc3c(N)n[nH]c3c2)nc(N)n1 [GSK2291363],0
18,O=c1cc(N2CCOCC2)nc2n(Cc3ccc(F)c(Cl)c3)ccn12 [GSK2297099],0
